The term IC50 denotes the point on the concentration scale where inhibition reaches its midpoint.

Values without a mark were called inactive. The rule behind the calls is not given here. Some results are limits rather than exact numbers.

The assay can be described thus: fibrin DD(E) binders, counter-screen IC50, biochemical, fluorescence polarization, dose response, counter-screen for fibrin DD(E)-Tn6 binding project, late-stage follow-up (AID 1053128). To be noted: Fluorescence polarization counterscreen, Tn6 peptide/DD(E) assay. (A counterscreen serves to expose hits that act by an unwanted route or on another target.)
As for `NS(=O)(=O)c1ccc(NS(=O)(=O)c2ccc(NC(=O)c3ccc(-c4ccccc4)cc3)cc2)cc1`, the IC50 is over 83.3 µM. Consider `COc1ccc2ccccc2c1C(O)c1nccn1C` (stereo not given), for which the IC50 is over 83.3 µM. For the compound `N#CC1=C(N)Oc2ccc3ccc(O)cc3c2C1c1ccsc1` (stereo not given), the IC50 was over 83.3 µM. For the compound `Cc1cc2c(cc1S(=O)(=O)N1CCN(c3cccc(C)c3C)CC1)OCCN2C`, the IC50 was over 83.3 µM.

Consider `CCn1c(CSc2n[nH]c(N)n2)nc2cc(C(=O)O)ccc21`, for which the IC50 was over 83.3 µM.

As for `Cc1cc2cc(CNS(=O)(=O)c3ccc4ccccc4c3)ccc2n1C`, the IC50 is over 83.3 µM. Regarding `Cc1cc2cc(CNC(=O)c3ccc(S(=O)(=O)N4CCOCC4)cc3)ccc2n1C`, the IC50 is over 83.3 µM. As for `CN1C(=O)NC(c2ccccc2[N+](=O)[O-])C2=C1CCCC2=O` (stereo not given), the IC50 was over 83.3 µM. Turning to `O=C(O)CCCNc1cc(N2CCN(C(=O)c3ccco3)CC2)c2noc3c2c1C(=O)c1ccccc1-3`, the IC50 was over 83.3 µM. In the case of `Cc1cc(C)c(S(=O)(=O)NCCn2c(C)cc3ccccc32)c(C)c1`, the IC50 is over 83.3 µM.

The values above are taken from PubChem BioAssay AID1053128 (The Scripps Research Institute Molecular Screening Center, 2014).
